In all, about 96,000 compounds went through this assay and about 20,000 (21%) were called active.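 How the source made its calls: active means CYP2C19 inhibition above a set limit at 5 µM in the primary screen (cut at about 50% in these data); inactive means the rest.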 Not all results are given here. Residues, ends and D or L forms follow the SMILES beside them. *: point of attachment. Bz = O=C(c1ccccc1)*
The compounds below were run against Cytochrome P450 2C19 (Homo sapiens) (UniProt P33261) (assay: blockers of cytochrome P450 2C19 activity – biochemical, luminescence, ADME assay, primary screen (AID 778;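 further: plate controls were negative control wells for no effect and 2.5 mM tranylcypromine positive control for full effect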)). Details: CYP2C19 Supersomes, luciferin-H EGE luminescence, 30 min; at 5 µM; active compounds read high.
Cytochrome P450 2C19 (Homo sapiens), sequence (P33261 whole entry, looked up): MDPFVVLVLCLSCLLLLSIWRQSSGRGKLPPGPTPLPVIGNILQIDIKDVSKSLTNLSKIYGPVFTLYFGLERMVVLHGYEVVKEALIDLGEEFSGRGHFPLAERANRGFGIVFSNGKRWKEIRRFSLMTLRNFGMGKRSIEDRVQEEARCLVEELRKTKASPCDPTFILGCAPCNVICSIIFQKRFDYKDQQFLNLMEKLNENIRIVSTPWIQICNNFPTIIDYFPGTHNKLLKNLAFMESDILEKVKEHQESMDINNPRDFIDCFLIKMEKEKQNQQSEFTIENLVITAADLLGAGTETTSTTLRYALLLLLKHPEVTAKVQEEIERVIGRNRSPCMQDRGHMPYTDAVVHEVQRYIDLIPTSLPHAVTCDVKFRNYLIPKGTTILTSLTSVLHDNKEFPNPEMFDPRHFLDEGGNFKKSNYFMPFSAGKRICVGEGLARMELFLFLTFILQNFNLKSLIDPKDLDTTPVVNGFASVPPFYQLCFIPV

Structure (SMILES) | inhibition
Cn1c(SCc2c(F)cccc2Cl)nnc1-c1cnccn1 | 25.9% (inactive)
Cc1nnc(SCC(=O)NCc2ccccc2)s1 | -3.1% (inactive)
COc1ccc(CCn2c(=N)c(C(=O)NCc3ccco3)cc3c(=O)n4cccc(C)c4nc32)cc1 | 25.7% (inactive)
N#C/C(=C\c1ccccc1)c1n[nH]c(Cn2cncn2)n1 | 23.3% (inactive)
O/N=C1\CC2(Cc3nonc31)OCCO2 | -5.4% (inactive)
Cc1nnc(SCC(=O)N2CCc3ccccc32)n1-c1ccccc1 | 3.9% (inactive)
CCC(=O)c1ccc(OCC(O)CN2CC(C)OC(C)C2)cc1 (centres undefined) | 39.4% (inactive)
COc1ccc(C(=O)N2CCC(C(=O)Nc3cccc(C)c3)CC2)cc1OC | -3.6% (inactive)
Cc1ccc(OC(=O)c2cc3ccccc3o2)cc1 | -12.8% (inactive)
COc1ccc(OC)c(/C=N/NC(=O)CSc2nnc(C)n2-c2ccccc2)c1 | 23.2% (inactive)
CC(C)C(=O)Nc1cccc(NC(=S)NC(=O)C(c2ccccc2)c2ccccc2)c1 | 18.9% (inactive)
CCc1c(C)nc2cc(C)[nH]n2c1=O | -0.7% (inactive)
CCC(C)NC(=O)c1c(N)n(/N=C/c2cccs2)c2nc3ccccc3nc12 (centres undefined) | 13.8% (inactive)
COc1ccc(-c2cc(C(=O)NCc3ccco3)no2)cc1OC | -19.3% (inactive)
CCOC(=O)CNC(=O)CN1C(=O)CCSc2ccccc21 | 44.3% (inactive)
CCOC(=O)c1cnc(SCc2nc(N)nc(Nc3ccc(OC)cc3)n2)nc1N | 21.6% (inactive)
O=C(COC(=O)c1ccccc1SCC(=O)NC1CCCCC1)NC1CCCCC1 | 12.2% (inactive)
Cc1nn(Cc2ccccc2Cl)c(C)c1NC(=O)Cn1nc([N+](=O)[O-])c(Cl)c1C | 0.1% (inactive)
Cn1c(C(=O)NCCCN2CCCCC2)cc2sccc21 | 5.3% (inactive)
Cc1ccc2c(C(=O)CN3CCCC3)c(C)[nH]c2c1 | 26.2% (inactive)
O=C1CC(N2CCN(C(c3ccccc3)c3ccccc3)CC2)C(=O)N1 (centres undefined) | 8.8% (inactive)
O=c1cc(CSc2ccc(Cl)cc2)nc(N2CCOCC2)[nH]1 | 38.8% (inactive)
COc1ccc(C(=O)/C=C/Nc2ccccn2)cc1 | 46.4% (inactive)
CC(C)(CCl)C(=O)Nc1ccc(Sc2ccc(F)cc2)cc1 | -1.4% (inactive)
N#Cc1nc(-c2ccc(OCc3ccccc3)cc2)oc1NCCCN1CCOCC1 | 7.4% (inactive)
O=C(Nc1ccccc1N1CCN(C(=O)c2ccccc2)CC1)c1ccc2c(c1)OCO2 | 67% (active)

Structure (SMILES) | inhibition
Cn1c(C(=O)NCCc2ccsc2)cc2c(=O)n(C)c3ccccc3c21 | 11.7% (inactive)
CCOC(=O)Nc1ccccc1N1C(=O)c2ccccc2C1=O | 1.6% (inactive)
COCCNC(=O)c1snc2ccc(Cl)cc12 | -5.7% (inactive)
O=C(NC1=NCCS1)[C@H](Cc1ccccc1)N1C(=O)c2ccccc2C1=O | 57.5% (active)
Cc1cc(C)n(-c2nc(SCC(=O)N3CCCC3)c3c4c(sc3n2)CCCC4)n1 | 49.7% (inactive)
CCn1c(SCC(=O)Nc2cc(C)ccc2C)nnc1-c1cnccn1 | 71.7% (active)
O=C(Cn1nc(C(F)(F)F)c2c1CCC2)NCc1ccc(F)cc1 | 45.9% (inactive)
CC(C)(C)n1nnnc1C(c1cccs1)N(Cc1cccnc1)CC1CCCO1 (centres undefined) | 31.5% (inactive)
O=C(OCC#CCSc1nnc(-c2ccncc2)o1)c1sc2ccccc2c1Cl | -11.8% (inactive)
c1csc(CN2CCN(Cc3cccs3)C2c2cccs2)c1 | 16.8% (inactive)
O=C(O)C1CCCN(S(=O)(=O)c2cccc3cccnc23)C1 (centres undefined) | -11.3% (inactive)
O=c1nc(N2CCOCC2)nc2n1CCO2 | 1.1% (inactive)
CC1CN(c2cc(=O)n(Cc3ccc(F)cc3)c(=O)[nH]2)CC(C)O1 (centres undefined) | -11% (inactive)
CC(=O)c1cnn(-c2cc(Oc3ccc(F)cc3)ncn2)c1C | 46.1% (inactive)
COc1ccc(C(C(=O)NCc2ccccc2)N(Cc2cccs2)C(=O)c2cnccn2)cc1 (centres undefined) | 47% (inactive)
O=C(Nc1ccncc1)c1c(F)cccc1F | 52.4% (active)
COCCCNC(=O)CCc1nc2cccnc2n1Cc1ccc(OC)cc1 | -3% (inactive)
O=C1c2cccc3cc(Br)cc(c23)C(=O)N1Nc1ccccc1 | 29.2% (inactive)
Cc1nn(-c2ccccc2)c2sc(C(=O)N(Cc3ccco3)C(C)C(=O)NC(C)(C)C)cc12 (centres undefined) | 33.9% (inactive)
Cc1c(CCO)c(=O)n(-c2ccccc2)n1S(=O)(=O)c1ccc(F)cc1 | 78.5% (active)
O=C(Nc1c(Cl)cccc1Cl)C1CCC1 | -0.2% (inactive)
CCOC(=O)c1ccc(-c2ccc(C(=O)Nc3cccnc3)o2)cc1 | 14.1% (inactive)
COc1ccc(C2=NOC(C(=O)NCc3ccco3)C2)cc1OC (centres undefined) | -4.7% (inactive)
COc1ccc(N2CCN(Cc3ccc(Br)s3)CC2)cc1 | 96.1% (active)
Cc1ccc(CCNC(=O)C2CCN(S(=O)(=O)N3CCCC3)CC2)cc1 | 12.2% (inactive)
CCOC(=O)c1nnn(CC(=O)Nc2cccc(F)c2)c1C(=O)OCC | 95.7% (active)

Structure (SMILES) | inhibition
Cc1cc(C(=O)O)c(S(C)(=O)=O)s1 | -6.4% (inactive)
CCn1c(SCC(=O)Nc2ccc(S(=O)(=O)Nc3onc(C)c3C)cc2)nnc1-c1ccccc1 | 16.5% (inactive)
CCCCOc1ccc(Cl)cc1CSc1nncn1N | 86.7% (active)
Cc1nnc(SCC(=O)Nn2cnnc2)s1 | 4% (inactive)
COc1cccc2sc(Nc3nc(C)c(C(C)=O)s3)nc12 | 12.5% (inactive)
COc1ccc(-c2n[nH]c(C)c2-c2ccc(OC)c(OC)c2)c(O)c1 | 98.5% (active)
Cc1[nH]n(-c2cccc(Cl)c2)c(=O)c1-c1ccc(Cl)cc1 | -13.5% (inactive)
CC(C)(C)C(=O)Nc1ccc(C(=O)N/N=C/c2ccccc2OC(=O)c2ccc(Cl)cc2Cl)cc1 | 42.1% (inactive)
COCCCNC(NC(=O)c1ccc(C)cc1)C(Cl)(Cl)Cl (centres undefined) | 24.3% (inactive)
Cc1cccc(C(=O)N2CCCN(C(=O)c3cccc(C)c3)CC2)c1 | 90.5% (active)
CC1CC(C)CN(C/C=C/c2ccccc2[N+](=O)[O-])C1 (centres undefined) | 29.7% (inactive)
Cn1c(CC(=O)Nc2ccccc2)nnc1SCC(=O)c1ccccc1 | 33.2% (inactive)
Cc1cc(=O)[nH]c(SCC(=O)N2c3ccccc3CC2C)n1 (centres undefined) | 1.8% (inactive)
Cc1nn(Cc2ccccc2)c(Cl)c1C(=O)OC1CCOC1=O (centres undefined) | 63.5% (active)
CCOc1cc(NC(=O)c2ccco2)c(OCC)cc1NC(=O)COc1ccccc1 | 24.6% (inactive)
COc1ccc(C(=O)CSc2nccc(=O)[nH]2)cc1 | -4% (inactive)
O=C(CSc1nnc(-c2ccoc2)o1)N1CCOCC1 | -14.6% (inactive)
CN1CCc2c(sc3c2c(NCc2ccco2)nc2nnnn23)C1 | 37.8% (inactive)
Cc1cc(C)c(S(=O)(=O)c2ccccc2)c(OC(=O)c2c(F)cccc2Cl)n1 | 12.4% (inactive)
CC12CN3CC(C)(CN(C1)C3c1ccc(Cl)cc1Cl)C2=O (centres undefined) | 20.4% (inactive)
Cc1ccc(C)c(N2C(=O)CS/C2=N\NC(=O)c2ccccc2Cl)c1 | 63.7% (active)
c1coc(-c2nc3nc4ccccc4n3nc2-c2ccco2)c1 | -23.4% (inactive)
Cc1ccc(S(=O)(=O)C(C#N)c2nc3ccccc3nc2N2CCCC2)cc1C (centres undefined) | 96.8% (active)
Cc1nonc1OCCn1nnnc1N | 4% (inactive)
Cc1cc(C(=O)Nc2c(C)n(C)n(-c3ccccc3)c2=O)cs1 | -14% (inactive)
CCOC(=O)c1c(NC(=O)CCl)sc(C(=O)N(CC)CC)c1C | 56.1% (active)

Structure (SMILES) | inhibition
C=CCOc1ccc(/C=N/n2cncn2)cc1OC | 96.6% (active)
O=C(Nc1ncc2c(n1)-c1ccccc1OC2)c1ccc(Cl)cc1 | 12.7% (inactive)
O=C(c1cccs1)N1CCN(Cc2ccc3c(c2)OCO3)CC1 | 56.9% (active)
CCOc1ccc(C2C(C(=O)O)c3ccccc3C(=O)N2CCN2CCOCC2)cc1 (centres undefined) | -12.7% (inactive)
C#CCN(N(C)c1ncc(C(F)(F)F)cc1Cl)S(=O)(=O)c1ccc2ccccc2c1 | 94.5% (active)
O=C(NC1CCCCC1)c1ccc2c(=O)n(CC3CCCO3)c(=O)[nH]c2c1 (centres undefined) | 0.4% (inactive)
CCOC(=O)c1oc2ccccc2c1NC(=O)c1cccs1 | 5.8% (inactive)
CCCc1cc(=O)n2[nH]c(SCc3ccccc3)nc2n1 | 1.2% (inactive)
CC(=O)Nc1ccc(S(=O)(=O)N2CCCC2C(=O)O)cc1 (centres undefined) | -6.9% (inactive)
CC(C)c1ccc(-c2nn[nH]n2)cc1 | 25.4% (inactive)
O=C(NCCCn1ccnc1)Nc1ccc(Cl)cc1Cl | 97.4% (active)
O=C(Nc1ncccn1)c1cccs1 | -3.9% (inactive)
C=CCCC(=O)Nc1nc(C)c(-c2csc(Nc3ccc(Cl)cc3)n2)s1 | 56.4% (active)
O=C(CN1CCSCC1)N/N=C/c1ccc(F)cc1 | 16.6% (inactive)
CSC1=N/C(=C\C=C\c2cccs2)C(=O)S1 | -11% (inactive)
Nc1ccc(Oc2ccc(Cl)cc2)cc1 | 85.1% (active)
O=C(c1c(Cl)nc2sccn12)N1CCCc2ccccc21 | 91.5% (active)
O=C(OCC(=O)c1cccs1)C1=COCCO1 | 2.6% (inactive)
CCCCNC(=O)C1CCCNC1=O (centres undefined) | -19% (inactive)
O=C(NC(Cc1ccccc1)C(=O)N1CCCC1C(=O)O)c1ccccc1 (stereo not drawn) (Bz-Phe-Pro-OH; configuration not given here) | -4.1% (inactive)
COc1ccc(OC(C)C(=O)Nc2cccnc2)cc1 (centres undefined) | 7.1% (inactive)
CCOC(=O)N1CCN(Cc2nc3c(c(=O)n(C)c(=O)n3C)n2Cc2ccccc2)CC1 | 30% (inactive)
O=C(Cn1cncn1)N/N=C/c1c2ccccc2cc2ccccc12 | 80% (active)
O=C(NC1CCCCC1)c1cc([N+](=O)[O-])ccc1N1CCOCC1 | -1.9% (inactive)
Cc1onc(-c2ccccc2)c1C(=O)Nc1ccccc1C#N | 86.7% (active)
CCOc1cccc(=O)c2c(C)n(CC3CCCO3)c(C)c12 (centres undefined) | 92.1% (active)
